KB-3-1 cytotox = KB-3-1 parental cell cytotoxicity. Potency, µM (series often up to 46.1 µM), usual class: cytotoxic. KB-3-1 viability, CellTiter-Glo ATP luminescence, 72 h. 400,000 tested, 1.4% active; further: nearly all actives have a fitted effect of over 60% in size
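Multi-concentration cytotoxicity screen in KB-3-1 cells grown in DMEM lacking phenol red with 10% FBS. After 72 h at 37 °C with compound, ATP-dependent luminescence was recorded.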
HT1080-NT tox = kills 2HG-producing HT-1080-NT fibrosarcoma cells. HT-1080-NT fibrosarcoma viability, CellTiter-Glo ATP luminescence, 48 h. Potency, µM (top dose mostly 46.1 µM), for the others: top-dose activity, negative = less viability, usual class: cytotoxic. 360,000 tested, 1.6% active;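 further: NT is the 2HG producing partner of a matched IDH1 knockdown line; 0% = DMSO-treated cells and -100% = media-only wells without cells; nearly all actives have a fitted effect of over 55% in size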
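Viability by CellTiter-Glo luminescence after 48 h compound exposure at 37C of HT-1080-NT cells (750/well, RPMI, 5% FBS). % activity scaled between DMSO wells and medium-only wells, then curve-fitted and categorized by curve class.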
DT40 TDP1 CPT = growth inhibition of DT40 Tdp1-/-;hTDP1 cells with camptothecin (screen for TDP1 inhibitors) | chicken DT40 Tdp1-/-;hTDP1 cells + 20 nM CPT, ATP luminescence, 48 h | Potency, µM (highest dose often 46.2 µM), for inactives: top-dose activity change, negative = growth inhibition, actives largely listed as inhibitors | 420,000 tested, 12% active; further: nearly all actives have a fitted effect of over 55% in size
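Chicken DT40 Tdp1-/- cells stably complemented with human TDP1 were seeded at 400 cells/well in medium containing 20 nM camptothecin, exposed to pin-transferred compounds, and grown at 37 °C for at least 48 hr. Viability was read as ATP luminescence.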
DT40 TDP1 no CPT = qHTS for Inhibitors of human tyrosyl-DNA phosphodiesterase 1 (TDP1): qHTS in cells in absence of CPT; Potency, µM (titrated, usually from 46.2 µM), inactives show at the top dose activity change, negative = growth inhibition, hits mostly inhibitors; AID 686978, 2013; 420,000 tested, 15% active; DT40 Tdp1-/- hTDP1 cells, no CPT, ATP luminescence, 48 h; further: nearly all actives have a fitted effect of over 55% in size
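DT40 Tdp1-/-;hTDP1 cells, no CPT (DMSO vehicle only), 400 cells/well; compounds pin-transferred; ≥48 hr, 37 °C; CellTiter-Glo 30 min RT dark, luminescence read.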
HT1080 IDH1KD tx = kills HT-1080 cells with IDH1 knockdown | 360,000 tested, 2% active | HT-1080 IDH1 knockdown viability, ATP luminescence, 48 h | Potency, µM (series often up to 46.1 µM), for the others: at the top dose activity, negative = toxicity, most hits filed as cytotoxic;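 further: 0% = DMSO wells and -100% = cell-free medium wells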
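Cytotoxicity counter-line: IDH1KD HT-1080, 48 h, CellTiter-Glo. Curves classed by r2, magnitude and activity.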
KB-V1 MDR tox = KB-V1 MDR subline cytotoxicity; KB-V1 MDR cells viability, CellTiter-Glo, 72 h; Potency, µM (doses to about 46.1 µM), hits mostly cytotoxic; 400,000 tested, 3.4% active; further: nearly all actives have a fitted effect of over 60% in size
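In this primary screen, KB-V1 cells overexpressing P-gp are incubated with library compounds (lowest to highest concentration) for 72 h at 37 degrees C before a luminescent ATP viability read.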
Starred values were filed as active, the others as inactive; [ ] = remark or other dose. Hits are enriched below; roughly 19% of the tested compounds scored in any of these assays. The call rests on the fitted dose curve; in most records, active means well fitted curve in the direction sought with a large enough effect; inconclusive means small, poorly fitted or top-dose-only effect, or another doubt; inactive means no such curve, though single readings can be large; an effect the other way counts as inactive or inconclusive. Unless noted, on the % scale 0 is the no-effect control and ±100 the full control effect; potency means the concentration at half of the fitted maximal effect.

`O=C(CSc1nc(-c2ccc(F)cc2)cc(C(F)(F)F)n1)NCc1ccccc1` gave KB-3-1 cytotox inactive, DT40 TDP1 CPT -27%, DT40 TDP1 no CPT -30% and KB-V1 MDR tox inactive.
For CCC(c1nnnn1C1CCCC1)N1CCN(c2ccccc2F)CC1 (configuration not stated) the results were KB-3-1 cytotox inactive, HT1080-NT tox -4%, DT40 TDP1 CPT -17%, DT40 TDP1 no CPT inconclusive, HT1080 IDH1KD tx -4%[9.24 µM] and KB-V1 MDR tox inconclusive.
For CC#CCN(Cc1ccco1)C(=O)C1CCC(=O)N(CCc2cccc(F)c2)C1 (configuration not stated) the results were KB-3-1 cytotox inactive, HT1080-NT tox 13%, DT40 TDP1 CPT 21µM*, DT40 TDP1 no CPT 15µM*, HT1080 IDH1KD tx 7% and KB-V1 MDR tox inactive.
`CCOCCC(=O)Nc1ccc2c(c1)c(=O)n(C)n2-c1ccccc1F` gave KB-3-1 cytotox inactive, HT1080-NT tox 17%, DT40 TDP1 CPT -27%, DT40 TDP1 no CPT -21%, HT1080 IDH1KD tx 7% and KB-V1 MDR tox inactive.
For COc1ccc(-c2nc3c(Cl)cc(C(F)(F)F)cn3c2Cc2ccc(C)cc2)cc1OC the results were KB-3-1 cytotox inactive, HT1080-NT tox inconclusive, DT40 TDP1 CPT inconclusive, DT40 TDP1 no CPT inconclusive, HT1080 IDH1KD tx inconclusive and KB-V1 MDR tox inactive.
Screening COc1ccc2cc(C#N)c(SCC(=O)OCc3ccccc3)nc2c1 returned KB-3-1 cytotox inconclusive, DT40 TDP1 CPT -5%, DT40 TDP1 no CPT -19% and KB-V1 MDR tox inactive.
For O=[N+]([O-])c1ccc(/C=N/Nc2nc(N3CCCC3)nc(N3CCCC3)n2)o1 the results were KB-3-1 cytotox inactive, HT1080-NT tox inconclusive, DT40 TDP1 CPT 23µM*, DT40 TDP1 no CPT inconclusive, HT1080 IDH1KD tx inconclusive and KB-V1 MDR tox 21µM*.
`CCN(CC(=O)Nc1cc(S(=O)(=O)N2CCCCC2)ccc1C)Cc1ccccc1` gave KB-3-1 cytotox inconclusive, HT1080-NT tox -2%, DT40 TDP1 CPT 21µM*, DT40 TDP1 no CPT 18µM*, HT1080 IDH1KD tx inconclusive and KB-V1 MDR tox inconclusive.
`COCCNC(=O)C1(C)CCCN(C(=O)c2ccccc2C(F)(F)F)C1` (configuration not stated) gave KB-3-1 cytotox inactive, HT1080-NT tox inconclusive, DT40 TDP1 CPT -19%, DT40 TDP1 no CPT 1%, HT1080 IDH1KD tx 25% and KB-V1 MDR tox inactive.
For Cc1ccc(-n2[nH]c(C)c(/C=N/Nc3ccc([N+](=O)[O-])cc3[N+](=O)[O-])c2=O)cc1 the results were KB-3-1 cytotox inconclusive, HT1080-NT tox inconclusive, DT40 TDP1 CPT 21µM*, DT40 TDP1 no CPT 15µM*, HT1080 IDH1KD tx 23µM* and KB-V1 MDR tox 16µM*.
For Cc1ccc(C)c(N2CCN(C(=O)C(C)n3c(C)c4cnn(-c5ccccc5)c(=O)c4c3C)CC2)c1 (configuration not stated) the results were KB-3-1 cytotox inactive, DT40 TDP1 CPT 21µM*, DT40 TDP1 no CPT 16µM* and KB-V1 MDR tox inactive.
`COc1cccc(C(=O)N(Cc2cc3cc(C)ccc3[nH]c2=O)C(C)C)c1` gave KB-3-1 cytotox inactive, HT1080-NT tox -2%, DT40 TDP1 CPT -22%, DT40 TDP1 no CPT inconclusive, HT1080 IDH1KD tx -6% and KB-V1 MDR tox inactive.
Screening Cc1cc(C)c2c(N)c(C(=O)Nc3cccc(C)c3C)sc2n1 returned KB-3-1 cytotox inconclusive, HT1080-NT tox -12%, DT40 TDP1 CPT inconclusive, DT40 TDP1 no CPT 16µM*, HT1080 IDH1KD tx inconclusive and KB-V1 MDR tox 6.5µM*.
O=C(CNc1cccc2ccccc12)N/N=C/c1cccc(Oc2ccccc2)c1 was read as KB-3-1 cytotox inactive, HT1080-NT tox inconclusive, DT40 TDP1 CPT inconclusive, DT40 TDP1 no CPT 26µM*, HT1080 IDH1KD tx inconclusive and KB-V1 MDR tox inactive.

Screening data as filed in PubChem BioAssay.
